Results: PubChem BioAssay (NCATS)
Values joined by “and” are separate entries in the source; they are usually repeats but may differ in a detail not shown here. Equal values may be shown once. Records with an inconclusive call do not appear. Some compounds were tested as several samples or in several runs, with calls that do not always agree. Active and inactive are the calls of the source. Unless noted, the call rests on the fitted dose curve; in most records, active means well fitted curve in the direction sought with a large enough effect; inconclusive means small, poorly fitted or top-dose-only effect, or another doubt; inactive means no such curve, though single readings can be large; an effect the other way counts as inactive or inconclusive.

Tests used:
[1] = qHTS Assay for Identification of Small Molecule Antagonists for NFkB Signaling Pathway (AID 895; active means well fitted inhibition curve with a large enough effect in the signal ratio, with a control signal flat, not every such curve was filed as active; the % refers to the signal ratio; further: potency means the concentration at half of the fitted maximal effect)
Method in brief: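 NFkB-bla ME-180 cervical carcinoma cells with beta-lactamase reporter under NFkB response element; compounds added, then TNF alpha at 10 pM final (EC50), 5 h at 37 C. LiveBLAzer substrate 2 h, room temperature; emission 460/530 nm at 405 nm excitation.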

[2] = qHTS Assay for Identification of Small Molecule Agonists for Thrombopoietin (TPO) Signaling Pathway (AID 917); further: potency means the concentration at half of the fitted maximal effect
Method in brief: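 Luciferase reporter (Glycoprotein IIb promoter) in IL-3-deprived Ba/F3 cells carrying human TPO receptor; compounds co-added with 26 pM TPO, incubated 24 h, 37 C. Steadylite luminescence measured after 10 min.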

[3] = molecular target: Muscarinic acetylcholine receptor M1 (Rattus norvegicus) (UniProt P08482); test: qHTS Assay for Antagonists of Acetylcholine Muscarinic M1 Receptor: Kinetic Measurement of Intracellular Calcium Response (AID 943);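 further: Fluo-4 calcium signal as peak divided by basal fluorescence over 4 min; series mostly up to about 35 µM; nearly all actives have a fitted effect of over 75% in size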
Method in brief: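 Read-out: peak over basal Fluo-4 fluorescence, kinetic at 1 Hz for 4 min after EC80 carbachol (100 nM final). Rat M1-CHO cells, dye loaded 1 h at 37C, compound added 10 min before agonist.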

[4] = molecular target: Pyruvate kinase (Leishmania mexicana) (UniProt Q27686); test: qHTS Validation Assay for Inhibitors of Leishmania Mexicana Pyruvate Kinase (AID 945); further: potency means the concentration at half of the fitted maximal effect
Method in brief: (§1)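 The enzyme is a highly purified E451W mutant of LmPYK used at 0.2 nM. It converts 0.5 mM PEP and 0.1 mM ADP over 1 h at room temperature; product ATP is quantified by luciferase luminescence relative to DMSO controls.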

[5] = molecular target: Pyruvate kinase PKM (Homo sapiens) (UniProt P14618); test: qHTS Assay for Activators of Human Muscle Pyruvate Kinase (AID 954; active means well fitted curve in the direction sought with a large enough effect, not every such curve was filed as active;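 further: 0% = uninhibited enzyme and -100% = no enzyme or full thiadiazolimine inhibition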)
Method in brief: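 Screening used highly purified human pyruvate kinase M2 under submaximal activity, with PEP at its Km and ADP below Km. After an hour at room temperature, ATP was read by luciferase luminescence.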

[6] = molecular target: Muscarinic acetylcholine receptor M1 (Rattus norvegicus) (UniProt P08482); test: qHTS Assay for Antagonists of Acetylcholine Muscarinic M1 Receptor: Measurement of IP-One Response (AID 944); further: nearly all actives have a fitted effect of over 75% in size
Method in brief: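 Read-out: HTRF competition between d2-IP1 and Eu-cryptate anti-IP1 antibody, emission 620 and 665 nm. Stimulus was carbachol, EC80 (200 nM), for 30 min in M1-CHO cells (rat receptor), after 10 min compound pre-treatment.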

[7] = molecular target: Pyruvate kinase PKM (Homo sapiens) (UniProt P14618); test: qHTS Assay for Inhibitors of Human Muscle Pyruvate Kinase (AID 958)
Method in brief: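 Luminescence from a luciferase ATP-detection/stop reagent reported PKM2 activity. Reactions contained 0.1 nM purified human enzyme, 0.5 mM PEP, 0.1 mM ADP and 7 mM MgCl2 at pH 7.2, run 1 h at RT.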

[8] = molecular target: Pyruvate kinase (Leishmania mexicana) (UniProt Q27686); test: qHTS Validation Assay for Activators of Leishmania Mexicana Pyruvate Kinase (AID 959)
Method in brief: as §1

[9] = molecular target: Cytochrome P450 2C19 (Homo sapiens) (UniProt P33261); test: qHTS Assay for Inhibitors and Substrates of Cytochrome P450 2C19 (AID 899); further: nearly all actives have a fitted effect of over 60% in size; further: potency means the concentration at half of the fitted maximal effect
Method in brief: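 Human CYP2C19 (5nM) with Luciferin-H EGE at 10uM (its KM) in 50mM KPO4 was preincubated with compound for 10 min at 37C. NADPH regeneration started a 60 min 37C reaction. Luciferin was read by luminescence, normalized to 57uM ketoconazole.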

[10] = Confirmation and Secondary Assay for Modulators of Hemoglobin Beta Chain Splicing at IVS2 654 locus (AID 910);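 further: per-well total GFP intensity by laser scanning cytometry after 2-day treatment; % of control where 0% means no effect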
Method in brief: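 HeLa cells stably carrying EGFP interrupted by mutant beta-globin IVS2-654 intron (CMV-driven) were treated with compound for 2 days at 37C; corrected splicing was scored as total peak GFP intensity per well (488 nm excitation, 500-520 nm emission).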

[11] = qHTS Assay for Identification of Small Molecule Agonists for Hypoxia Response Element Signaling Pathway (AID 914; active means well fitted activation curve with a large enough effect in the signal ratio, with a control signal flat, not every such curve was filed as active; the % refers to the signal ratio; further: % of control where 0% means no effect); conditions: ME-180 (cervical carcinoma) HRE-bla reporter, beta-lactamase ratio, CoCl2, 17 h; activation: stronger effect = higher value
Method in brief: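 Cells were plated overnight, pin-dosed with compound in a titration series, co-stimulated with EC50 CoCl2 and incubated 17 hours at 37 degrees Celsius. CCF4 substrate was then loaded, and AC50 values came from the 460nm/530nm ratio.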

[12] = Confirmation and Secondary Assay for Modulators of Hemoglobin Beta Chain Splicing at IVS2 705 locus (AID 930);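 further: HeLa cells stably expressing the EGFP-705 splicing reporter; GFP fluorescence per well restored by corrected splicing of the IVS2-705 intron in EGFP; series mostly up to about 46 µM; % of control where 0% means no effect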
Method in brief: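 Splice-correction reporter: EGFP cDNA split by beta-globin intron 2 bearing the 705 mutation, stably in HeLa. Compound incubation 2 days, 37C; fluorescent objects 5-250 µm summed per well.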

[13] = qHTS Assay for Identification of Small Molecule Antagonists for Thrombopoietin (TPO) Signaling Pathway (AID 918); conditions: TPO-dependent cell signaling reporter, antagonist mode; further: potency means the concentration at half of the fitted maximal effect; nearly all actives have a fitted effect of over 60% in size
Method in brief: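 Luminescence read-out: GPIIb-promoter luciferase in Ba/F3 cells carrying human TPO receptor. Compounds added with 26 pM TPO (EC50), 24 hrs, 37 C, 5% CO2; cells deprived of IL-3 overnight beforehand. Inhibition of signal scored.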

Sequence of Pyruvate kinase PKM (Homo sapiens) (P14618 whole entry, looked up): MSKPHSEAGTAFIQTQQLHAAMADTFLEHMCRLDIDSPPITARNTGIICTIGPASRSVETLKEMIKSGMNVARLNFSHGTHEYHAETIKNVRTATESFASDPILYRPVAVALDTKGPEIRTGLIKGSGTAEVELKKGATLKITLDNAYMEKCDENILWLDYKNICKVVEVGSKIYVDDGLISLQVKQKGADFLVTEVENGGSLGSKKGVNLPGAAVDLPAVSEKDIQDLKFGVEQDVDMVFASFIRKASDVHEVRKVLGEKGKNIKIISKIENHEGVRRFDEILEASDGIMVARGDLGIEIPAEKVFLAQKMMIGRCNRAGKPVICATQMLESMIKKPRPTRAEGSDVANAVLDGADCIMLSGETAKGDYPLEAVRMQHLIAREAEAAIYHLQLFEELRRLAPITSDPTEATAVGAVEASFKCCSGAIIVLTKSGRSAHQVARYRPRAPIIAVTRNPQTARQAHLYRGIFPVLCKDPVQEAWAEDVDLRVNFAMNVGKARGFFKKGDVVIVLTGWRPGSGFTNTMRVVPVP
Sequence of Pyruvate kinase (Leishmania mexicana) (Q27686 2-499 E452W): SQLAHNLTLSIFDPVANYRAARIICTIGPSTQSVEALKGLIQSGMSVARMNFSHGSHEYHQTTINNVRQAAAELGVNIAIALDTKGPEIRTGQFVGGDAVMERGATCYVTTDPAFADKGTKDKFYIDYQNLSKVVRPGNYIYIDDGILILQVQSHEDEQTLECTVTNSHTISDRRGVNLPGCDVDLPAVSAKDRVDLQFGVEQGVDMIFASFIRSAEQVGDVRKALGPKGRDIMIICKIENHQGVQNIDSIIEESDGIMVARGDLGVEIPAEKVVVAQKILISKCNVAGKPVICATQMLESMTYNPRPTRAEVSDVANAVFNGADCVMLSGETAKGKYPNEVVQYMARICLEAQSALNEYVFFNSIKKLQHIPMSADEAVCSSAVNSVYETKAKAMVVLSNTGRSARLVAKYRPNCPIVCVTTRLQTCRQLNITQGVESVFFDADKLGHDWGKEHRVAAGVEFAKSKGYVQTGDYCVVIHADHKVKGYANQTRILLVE
Sequence of Muscarinic acetylcholine receptor M1 (Rattus norvegicus) (P08482 whole entry, looked up): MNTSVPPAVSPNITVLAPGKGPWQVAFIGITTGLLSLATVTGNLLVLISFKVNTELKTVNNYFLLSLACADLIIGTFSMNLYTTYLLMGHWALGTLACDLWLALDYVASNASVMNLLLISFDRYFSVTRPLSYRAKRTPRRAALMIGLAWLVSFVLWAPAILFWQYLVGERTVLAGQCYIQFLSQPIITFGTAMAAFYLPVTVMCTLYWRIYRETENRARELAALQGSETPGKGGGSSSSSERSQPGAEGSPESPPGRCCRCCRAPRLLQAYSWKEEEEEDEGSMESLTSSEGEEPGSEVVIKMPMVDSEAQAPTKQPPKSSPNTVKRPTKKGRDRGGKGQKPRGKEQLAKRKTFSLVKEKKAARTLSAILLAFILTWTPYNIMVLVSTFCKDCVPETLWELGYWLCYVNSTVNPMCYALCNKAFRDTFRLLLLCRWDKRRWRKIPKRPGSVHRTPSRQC
Sequence of Cytochrome P450 2C19 (Homo sapiens) (P33261 whole entry, looked up): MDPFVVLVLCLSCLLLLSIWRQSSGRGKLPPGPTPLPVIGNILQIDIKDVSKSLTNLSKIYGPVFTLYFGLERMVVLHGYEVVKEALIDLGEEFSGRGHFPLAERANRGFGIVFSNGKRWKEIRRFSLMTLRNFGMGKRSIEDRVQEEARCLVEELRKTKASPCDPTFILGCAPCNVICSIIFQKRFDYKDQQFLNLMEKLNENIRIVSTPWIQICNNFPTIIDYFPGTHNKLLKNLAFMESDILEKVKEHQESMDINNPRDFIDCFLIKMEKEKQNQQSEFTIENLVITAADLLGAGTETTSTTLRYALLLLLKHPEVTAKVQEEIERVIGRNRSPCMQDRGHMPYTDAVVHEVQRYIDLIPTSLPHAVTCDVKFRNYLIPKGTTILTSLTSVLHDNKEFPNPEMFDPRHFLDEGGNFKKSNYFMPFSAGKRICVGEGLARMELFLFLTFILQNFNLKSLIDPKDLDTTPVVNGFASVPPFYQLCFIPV

CN(C)S(=O)(=O)c1ccc2c(c1)/C(=C/c1cc3c([nH]1)CCCC3)C(=O)N2
inactive: Potency [2] | Potency [3] | Potency [4] | outcome [5]
active: Potency [1] 1.58 µM

Nc1ccc(-c2ccc3ccccc3n2)cc1
active: Potency [4] 12.6 µM | Potency [7] 12.6 µM
inactive: Potency [1] | Potency [6] | outcome [5] | Potency [8]

CCCc1c(-c2ccc(O)cc2)nn(-c2ccc(O)cc2)c1-c1ccc(O)cc1
active: Potency [9] 10 µM
inactive: Potency [3] | Potency [4] | outcome [5]

CNC(=O)c1cc2c(cn1)[nH]c1ccccc12
inactive: Potency [9] | Potency [3] | Potency [6] | outcome [5] | Potency [8]

Cn1c(=O)c2[nH]c(C3CCCC3)nc2n(C)c1=O
inactive: Potency [10] | activation [11] -4.29% | Potency [2] | outcome [12] | Potency [3] | Potency [6] | Potency [4] | outcome [5]

CCn1c(=O)[nH]c2cc(Cl)c(Cl)cc21
inactive: Potency [9] | Potency [2] | Potency [3] | Potency [6] | Potency [4] | outcome [5]

NC(=O)CC[C@H](N)C(=O)O
inactive: Potency [10] | outcome [12]

CC(=O)N[C@@H](Cc1c[nH]c2ccccc12)C(=O)OCc1cc(C(F)(F)F)cc(C(F)(F)F)c1
active: Potency [9] 7.94 µM
inactive: Potency [3] | Potency [6] | Potency [4] | outcome [5]

Cn1c(=O)c2[nH]c(-c3ccc(S(=O)(=O)O)cc3)nc2n(C)c1=O
inactive: Potency [9] | Potency [2] | Potency [3] | Potency [6] | Potency [4] | outcome [5]

O=C(O)c1ccccc1Nc1ccccc1
inactive: Potency [10] | Potency [2] | outcome [12] | Potency [3] | Potency [6] | Potency [4] | outcome [5]

Cn1cc(C(=O)OCC2CCN(CCNS(C)(=O)=O)CC2)c2ccccc21
inactive: Potency [9] | activation [11] 26.2% | Potency [2] | Potency [6] | Potency [4] | outcome [5]

O=c1cc(-c2ccccc2)[nH]c2nc(Cl)ccc12
inactive: Potency [9] | Potency [2] | Potency [3] | Potency [6] | Potency [4] | outcome [5]

C=C1C(=O)O[C@@H]2[C@H]3O[C@]3(C)CCC=C(C)CC[C@@H]12
inactive: Potency [9]

COCc1nc2c([nH]1)c(=O)n(C)c(=O)n2CC(C)C
inactive: Potency [9] | Potency [2] | Potency [3] | Potency [6] | Potency [4] | outcome [5]

O=C1Cc2c([nH]c3ccc(Br)cc23)-c2ccccc2N1
inactive: Potency [9] | Potency [3] | outcome [5] | Potency [8]
active: Potency [2] 0.158 µM

O=C(O)c1cc2cc(F)ccc2[nH]1
inactive: Potency [9] | Potency [10] | Potency [2] | outcome [12] | Potency [3] | Potency [6] | Potency [4] | outcome [5]

CC(C)Cn1c(=O)n(C)c(=O)c2[nH]cnc21
inactive: Potency [10] | Potency [2] | outcome [12] | Potency [3] | Potency [6] | Potency [4] | outcome [5]

O=[N+]([O-])c1cccc2c(Br)[nH]nc12
inactive: Potency [10] | Potency [2] | outcome [12] | Potency [4] | outcome [5]

CN1C2CCC1CC(OC(c1ccccc1)c1ccccc1)C2 (centres undefined)
inactive: Potency [10] | outcome [12]

O=C(N[C@@H](Cc1ccccc1)C(=O)CCl)OCc1ccccc1
inactive: Potency [3] | Potency [6] | Potency [4] | outcome [5]
active: Potency [9] 5.01 µM | Potency [13] 2.51 µM

CN(C)CCC(c1ccc(Br)cc1)c1ccccn1 (centres undefined)
inactive: Potency [10] | outcome [12]

CC(C)NC[C@H](O)COc1ccc(CC(N)=O)cc1
inactive: Potency [10] | Potency [2] | outcome [12] | Potency [4] | outcome [5]

O=C(O)/C=C/c1ccc(O)c(O)c1
inactive: Potency [10] | Potency [2] | outcome [12] | Potency [3] | Potency [6] | Potency [4] | outcome [5]

Nc1nc2ccc(Cl)cc2c2nc(-c3ccco3)nn12
inactive: Potency [9] | Potency [3] | Potency [6] | Potency [4] | outcome [5]

NCCCCN=C(N)N
inactive: Potency [10] | Potency [2] | outcome [12] | Potency [3] | Potency [6] | Potency [4] | outcome [5]

C[C@H](NC(=O)/C(C#N)=C/c1ccc(O)c(O)c1)c1ccccc1
inactive: Potency [9] | Potency [3] | Potency [6] | Potency [4] | outcome [5]

C=C(C)C1CC=C(C(=O)O)CC1 (centres undefined)
inactive: Potency [10] | outcome [12]

NCCCCN
inactive: Potency [10] | Potency [2] | outcome [12] | Potency [3] | Potency [6] | Potency [4] | outcome [5]

CC(=O)NNC(=O)N1Cc2ccccc2Oc2ccc(Cl)cc21
inactive: Potency [9] | Potency [4] | outcome [5]

Cn1ccnc1
inactive: Potency [9] | Potency [2] | Potency [3] | Potency [6] | Potency [4] | outcome [5]

O=C(O)c1ccccc1Nc1cccc(OCc2ccc3ccccc3n2)c1
inactive: Potency [3] | Potency [6] | Potency [4] | outcome [5]
inactive and 5.01 µM (active): Potency [9]

Oc1cc(O)c2c(c1)O[C@H](c1ccc(O)c(O)c1)[C@@H](O)C2
inactive: Potency [9]

N=C(N)SCCN
inactive: Potency [9] | Potency [10] | Potency [2] | outcome [12] | Potency [6] | Potency [4] | outcome [5]

NC(N)=NC(N)=Nc1ccccc1
inactive: Potency [9] | Potency [10] | Potency [2] | outcome [12] | Potency [3] | Potency [6] | Potency [4] | outcome [5]

OC1(c2ccc(Cl)cc2)CCN(Cc2c[nH]c3ccccc23)CC1
inactive: Potency [9] | Potency [4] | outcome [5]
